Bioassay records: PubChem BioAssay, National Center for Advancing Translational Sciences (NCATS)
Cycloheximide cs – affects cycloheximide protein synthesis inhibition readout, counter-screen. cell reporter, cycloheximide protein synthesis inhibition counterscreen. 12% of 300,000 active. max response, %. AID 2314; in the data active = max response mostly above about 13%, no sharp cut-off; inactive = mostly below about 14%; also: read at 38.3 µM for the half of the compounds with a filed dose
LmPK inh – LmPK (Leishmania mexicana) enzyme inhibition; purified LmPK, Kinase-Glo ATP luminescence, 1 h; Potency, µM (top dose mostly 57.5 µM), usual class: inhibitors; 0.37% of 290,000 active
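qHTS format; LmPK 0.1 nM; substrates PEP 0.5 mM and ADP 0.1 mM. One-hour room-temperature incubation, then coupled luciferase luminescence; 0.5 nM enzyme wells mark activation.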
Shiga inhibitor – inhibitors of Shiga toxin in Vero cells; inhibition, % at 38.7 µM; Vero cells, Shiga toxin protein synthesis inhibition reporter; AID 2315; 9.2% of 290,000 active; in the data active = inhibition mostly above about 28%, no sharp cut-off; inactive = mostly below about 43%
TbPYK inhibitor – T. brucei pyruvate kinase inhibition | TbPYK enzyme, Kinase-Glo Plus ATP luminescence, 45 min | Potency, µM (top dose mostly 76.8 µM), hits mostly inhibitors | 0.12% of 410,000 active; also: nearly all actives have a fitted effect of over 50% in size
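Luminescent Kinase-Glo Plus end-point after 45 min room-temperature reaction of T. brucei pyruvate kinase started with 130 uM ADP (final). Buffer TEA 50 mM pH 7.2 with KCl, MgCl2, BSA, Tween-20; titration-based qHTS with fitted concentration-effect curves.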
Sm TGR inh – S. mansoni TGR enzyme inhibition. Q962Y6. purified TGR, DTNB reduction, TNB absorbance 405 nm. Potency, µM (highest dose often 114 µM), most hits filed as inhibitors. 3% of 360,000 active. AID 485364; also: nearly all actives have a fitted effect of over 60% in size
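First, TGR (20 nM dispensed) and NADPH were mixed with compound. Second, a 15 min room-temperature incubation followed. Third, further NADPH and then DTNB were added to start the reaction. Finally, TNB absorbance was monitored kinetically.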
FBPA Giardia inh – Giardia lamblia aldolase inhibition; purified Giardia FBPA; A8B2U2; Potency, µM (series often up to 59.6 µM), actives largely listed as inhibitors; 0.71% of 290,000 active; also: nearly all actives have a fitted effect of over 55% in size
Target sequence (A8B2U2 whole entry, looked up): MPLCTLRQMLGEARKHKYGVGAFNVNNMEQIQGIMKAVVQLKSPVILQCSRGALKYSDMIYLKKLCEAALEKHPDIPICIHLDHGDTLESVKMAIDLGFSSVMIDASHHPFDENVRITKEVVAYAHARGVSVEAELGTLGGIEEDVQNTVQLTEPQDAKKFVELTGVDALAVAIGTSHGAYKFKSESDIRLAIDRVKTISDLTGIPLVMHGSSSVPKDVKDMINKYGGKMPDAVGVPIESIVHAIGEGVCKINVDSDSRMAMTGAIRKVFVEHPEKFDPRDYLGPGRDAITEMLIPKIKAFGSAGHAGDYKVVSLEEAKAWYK
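Giardia FBPA (40 nM reagent) was preincubated 10 min at RT with compound (up to 57.5 uM final), then substrate plus GAPDH/TPI/NAD/arsenate coupling system with diaphorase/resazurin was added; resorufin fluorescence (525/598 nm) was read after 20 min.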
Numbers stand for hits; 0 = inactive; ? = inconclusive; - = no result given; [ ] = dose if it differs, or a comment. Only a selection was taken, and hits are over-represented in it overall. Unless noted, calls follow the shape of the dose curve; as a rule, active = well fitted curve in the direction sought with a large enough effect; inconclusive = small, poorly fitted or top-dose-only effect, or another doubt; inactive = no such curve, though single readings can be large; an effect the other way counts as inactive or inconclusive.

SMILES | Cycloheximide cs | LmPK inh | Shiga inhibitor | TbPYK inhibitor | Sm TGR inh | FBPA Giardia inh
Cc1ccc(N2C(=O)C(Cl)=C(N3CCN(C)CC3)C2=O)c(C)c1 | 0 | 0 | 0 | 0 | ? | 0
N#C/C(=C\c1cccnc1)C(=O)Nc1ccc(C(=O)O)cc1 | 0 | 0 | 0 | 0 | 0 | 0
NC(Cc1cc(I)c(Oc2cc(I)c(O)c(I)c2)c(I)c1)C(=O)O (stereo not drawn) | - | - | - | - | - | 0
Cc1ccc(NC(=O)Nc2cnccn2)cc1C | 28.2 | 0 | 96.5 | 0 | 0 | 0
CC(Sc1nnc(C2CC2)n1-c1ccccc1)C(=O)N1CCCC1 (stereo not drawn) | - | - | - | 0 | 32µM | -
CCCCCCOC(=O)C1(O)CC2OC1(C)n1c3ccccc3c3c4c(c5c6ccccc6n2c5c31)C(=O)NC4 (stereo not drawn) | 0 | - | 0 | - | - | 0[2.35 µM]
C/C(=N\NC(=O)Cc1ccc(Cl)cc1)c1ccccc1O | 0 | 0 | 0 | 0 | 0 | 0
O=C(Cn1ncc2c3ccccc3n(Cc3cccc(Cl)c3)c2c1=O)NCc1cccs1 | - | - | - | 0 | 0 | -
O=C(Nc1ccccc1)C1C2/C=C\CCCCC21 (stereo not drawn) | 19 | 0 | 43 | 0 | 0 | 0
O=S(=O)(c1cnc[nH]1)N1CCN(c2ccc(F)cc2)CC1 | 0 | 0 | 0 | 0 | 0 | 0
Cc1cccc(-c2nnc(-c3cccc(NC(=O)Cc4cccs4)c3)o2)c1 | 20 | 0 | 0 | 0 | 0 | 0
NC(=O)CC(NC(=O)c1ccc(Br)cc1)c1ccc(N2CCCCCC2)c([N+](=O)[O-])c1 (stereo not drawn) | 0 | 0 | 0 | 0 | 0 | 0
COc1ccc(N(C(=O)CCl)C(C(=O)NC2CCCCC2)c2cccnc2)cc1 (stereo not drawn) | 0 | 0 | 0 | 0 | 14µM | 0
O=C(CCC(=O)Nc1ccc(F)cc1)N/N=C/c1ccncc1 | 0 | 0[11.5 µM] | 0 | 0 | 0 | 0
Cc1cc(/C=C(\C#N)C(=O)NCc2ccco2)c(C)n1-c1cccnc1 | 38 | 0 | 72 | 0 | 0 | 0
COc1ccc(-n2cnc3ccccc32)cc1 | 0 | 0 | 0 | 0 | 0 | 0
CCC(=O)NCCc1nc2cc(NC(=O)c3ccc(Cl)cc3)ccc2n1C | 52 | 0 | 64 | 0 | 0 | 0
COCCn1c(C)cc(C(=O)COC(=O)CNC(=O)c2ccccc2)c1C | 61 | 0 | 99 | 0 | 0 | 0
CC(C)(C)C(=O)NC(=S)NNC(=O)c1sc2ccccc2c1Cl | 48 | 0 | 0 | 0 | 0 | 0
CCOC(=O)c1sc(NC(=O)CSc2nnc(-c3ccco3)n2CC)c(C(=O)OCC)c1C | 0 | 0 | 0 | 0 | 20µM | 0
Cc1ccc2c(c1)sc1nc(-c3cc4ccccc4oc3=O)cn12 | - | - | - | 0 | ? | -
O=C1NCCc2c1[nH]c1ccccc21 | 0 | 0 | 0 | 0 | 0 | 0
O=C(CCC(=O)Nc1ccccc1)N/N=C/c1ccncc1 | 23 | 0 | 0 | 0 | 0 | 0
COC(=O)[C@H]1C[C@@H]1[C@H](NC(C)=O)c1ccccc1 | - | - | - | - | - | 0
O=[N+]([O-])c1cccc(/C=N/N=C\c2ccccc2)c1 | 36 | 0 | 56 | 0 | 0 | 0
SMILES | Cycloheximide cs | LmPK inh | Shiga inhibitor | TbPYK inhibitor | Sm TGR inh | FBPA Giardia inh
Cc1cccc(C(=O)NC2CCN(C(=O)NCc3ccccc3)CC2)c1 | 0 | 0 | 0 | 0 | 11µM | 0
COc1cccc(-c2nc3sc4c(c3c(=O)[nH]2)CCCCC4)c1 | 21 | 0 | 75 | 0 | 0 | 0
CN(C)c1ncc2nc(CCc3ccccc3)c(=O)n(CCC#N)c2n1 | - | - | - | - | - | 0
CCCCCCCCCCCCCCCC(=O)C(F)(F)F | - | - | - | - | - | 0
CCCCc1nc2cc(C(=O)NCc3cc(C)n(C)n3)ccc2o1 | 25 | 0 | 78 | 0 | 0 | 0
COc1ccc(Nc2ncnc3c2nc2n3CCCC2)cc1Cl | - | - | - | 0 | 0 | -
COc1cccc(NC(=O)NCc2ccccc2F)c1 | 40 | 0 | 97 | 0 | - | 0
CN=c1scc(-c2ccc([N+](=O)[O-])cc2)n1/N=C/c1ccco1 | 27 | 0 | 91 | 0 | 0 | 0
O=C(Cn1cnc(S(=O)(=O)N2CCCC2)c1)Nc1cccc(F)c1 | 0 | 0 | 0 | 0 | 0 | -
CC(C)(CO)NCc1ccccc1OCC(=O)Nc1ccccc1 | 24 | 0 | 0 | 0 | 0 | 0
Cc1ccc2c(c1)N(C(=O)c1ccc(F)cc1)C(C)(C)CC2(C)c1ccccc1 (stereo not drawn) | - | - | - | 0 | 0 | -
COc1cccc(C(=O)NCCSc2ccc(C)cc2)c1 | 21 | 0 | 0 | 0 | 0 | 0
Cc1ccc(N2C(=O)CC(Nc3ccc(Cl)c(S(=O)(=O)N(C)C)c3)C2=O)c(C)c1 (stereo not drawn) | 0 | 0 | 0 | 0 | 31.6µM | 0
Cc1cc(C(=O)CN2CC(C)OC(C)C2)c(C)n1-c1ccccc1 (stereo not drawn) | 12.6 | 0 | 50.5 | 0 | 44.7µM | 0
O=C(N/N=C1\CCCc2ccccc21)c1cccc(Br)c1 | 38 | 0 | 59 | 0 | 0 | 0
Clc1ccc(CN=C2Nc3ccccc3CS2)cc1 | 33.7 | 0 | 64.1 | 0 | 0 | 0
CSc1ncccc1C(=O)Nc1ccc2nc(C)sc2c1 | 19 | 0 | 50 | 0 | 0 | 0
N#Cc1ccccc1Cn1c(=O)n(CCCC(=O)NCc2ccccc2Cl)c(=O)c2ccccc21 | - | - | - | 0 | 0 | -
CCCCN(CC)C(=O)CSc1c2c(nc3ccc(Cl)cc13)CCCC2 | - | - | - | 0 | 0 | -
CC(=O)N(C)c1ccc(NC(=O)c2ccco2)cc1 | 30 | 0 | 152 | 0 | 0 | 0
Cc1ccccc1-c1nn2c(=O)cc(CN3CCN(S(=O)(=O)c4ccc(Cl)cc4)CC3)nc2s1 | - | - | - | 0 | 0 | -
CCOC(=O)c1cc(Cl)c2c(ccc3ccccc32)n1 | - | - | - | 0 | - | -
COc1ccc(O)c(/C=N/Nc2nc3ccccc3[nH]2)c1 | 49 | 0 | 82 | 0 | - | 0
O=C(COc1ccc(Cl)cc1)NCC(c1ccco1)S(=O)(=O)c1ccc(Cl)cc1 (stereo not drawn) | - | - | - | 0 | 28µM | -
O=C(Nc1ccc(F)c(Cl)c1)N1CCCC1 | 0 | 0 | 0 | 0 | 0 | 0
Cn1cccc1CC(=O)N/N=C/c1ccc(Cl)cc1 | 16.3 | 0 | 26.2 | 0 | ? | 0
O=C(O)c1ccc(S(=O)(=O)c2ccccc2C(=O)O)c([N+](=O)[O-])c1 | 0 | 0 | 0 | 0 | 0 | ?
S=c1nc(Cc2ccccc2)[nH]c2ccccc12 | 0 | 0 | 0 | 0 | 0 | 0
O=C(CSc1nnc(CNC(=O)c2ccccc2)n1-c1cccc(Cl)c1)Nc1ccccc1F | - | - | - | 0 | 0 | -
O=C(NCCCn1ccnc1)Nc1ccc2c(c1)OCO2 | 39 | 0 | 76 | 0 | 0 | 0
